29 molecules from PubChem BioAssay (NCATS) can be followed below.

Results filed as inconclusive are left out. The list shows a part of the results. Activity calls are given as the source filed them. Calls come from the whole dose curve; as a rule, active = well fitted curve in the direction sought with a large enough effect; inconclusive = small, poorly fitted or top-dose-only effect, or another doubt; inactive = no such curve, though single readings can be large; an effect the other way counts as inactive or inconclusive.

Experiment [1] addresses Tyrosine-protein kinase Yes (Homo sapiens) (UniProt P07947). Description: qHTS for small molecule inhibitors of Yes1 kinase: Primary Screen (AID 686947). Note: potency is the fitted concentration of half-maximal effect; nearly all actives have a fitted effect of over 60% in size. In outline: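 In this qHTS format, inhibition is expressed relative to DMSO controls with enzyme (maximum) and without enzyme (minimum). The 60 min room-temperature reaction uses 0.1 mM ATP, with ADP detected by luminescence.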

Experiment [2] in a line: qHTS for small molecule inhibitors of Yes1 kinase: Counter Assay (AID 686950).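 Note: no kinase present so only ADP-Glo detection of a fixed ADP amount is tested; luminescence from ADP-Glo reporting ADP in a fixed ATP and ADP mixture; series mostly up to about 77 µM.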 In outline: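 ADP-Glo luminescence read after a 60 min room-temperature incubation of compound with an ATP/ADP mix (0.08 mM/0.02 mM) and no kinase, following a 20 min compound preincubation. Signal scaled between ATP+ADP (max) and 0.1 mM ATP-only (min) wells; Tris pH 7.5, Mg2+, DTT.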
In general terms: qHTS replaces the single test concentration by a dilution series.

The target of experiment [3] is DNA polymerase iota (Homo sapiens) (UniProt Q9UNA4). Description: qHTS for Inhibitors of Polymerase Iota: Confirmatory Assay for Cherry-picked Compounds (AID 720496). Note: potency is the fitted concentration of half-maximal effect. The settings on record: Pol iota primer extension, TAMRA/BHQ fluorescence. In outline: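 Enzyme (10 nM Pol iota) and compound sit together for 15 min at room temperature. Adding annealed primer/TAMRA-reporter/BHQ-2-template substrate, 50 nM final, starts the reaction, which is followed by fluorescence over 10 min.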

The target of experiment [4] is Flap endonuclease 1 (Homo sapiens) (UniProt P39748). Description: qHTS Assay for the Inhibitors of FEN1: Confirmatory Assay for Cherry-picked Compounds (AID 720498). Note: potency is the fitted concentration of half-maximal effect; nearly all actives have a fitted effect of over 60% in size. The settings on record: FEN1 flap cleavage, TAMRA/BHQ2 fluorogenic DNA substrate. In outline:
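Human FEN1 (10 nM reagent) was preincubated with compounds for 15 min at room temperature, then 50 nM final double-flap DNA substrate (5'-TAMRA flap, BHQ-2 quencher strand) was added. Fluorescence (ex 525/em 598 nm) was read at 0 and 15 min.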

Experiment [5] concerns the target DNA polymerase eta (Homo sapiens) (UniProt Q9Y253). Nature of the experiment: qHTS for Inhibitors of Polymerase Eta: Confirmatory Assay for Cherry-picked Compounds (AID 720502). Note: potency is the fitted concentration of half-maximal effect. As to conditions: Pol eta primer extension, TAMRA/BHQ fluorescence, 10 min. In outline:
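Enzyme at 10 nM is mixed with pin-transferred compound and left 15 min at room temperature. Substrate (50 nM final) is then added, and plates are read at 0 min and after 10 min.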

Experiment [6] has as its target DNA polymerase kappa (Homo sapiens) (UniProt Q9UBT6). Description: qHTS for Inhibitors of Polymerase Kappa: Confirmatory Assay for Cherry-picked Compounds (AID 720501). Note: potency is the fitted concentration of half-maximal effect. As to conditions: purified Pol-kappa, fluorescent strand-displacement substrate. In outline: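 Strand-displacement fluorescence read-out: TAMRA reporter released from a BHQ-2-quenched template, measured at 525/598 nm over a 10 min kinetic window. Substrate was 50 nM final; enzyme was 10 nM Pol-kappa, preincubated 15 min at room temperature with compound.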

The target of experiment [7] is Bifunctional 3'-5' exonuclease/ATP-dependent helicase WRN (Homo sapiens) (UniProt Q14191). Nature of the experiment: qHTS for Inhibitors of WRN Helicase: Confirmatory Assay for Cherry-picked Compounds. (AID 720497). Note: potency is the fitted concentration of half-maximal effect; nearly all actives have a fitted effect of over 65% in size. The gist of the method: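 Confirmatory retest of cherry-picked hits in 1536-well format. Enzyme (20 nM final) sat with compound for 15 min at room temperature before forked duplex substrate (100 nM) and ATP (2 mM) were added, and unwinding was followed kinetically by red fluorescence.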

The nature of experiment [8]: qHTS for Inhibitors of WRN Helicase: Thiazole Orange DNA Binding Counterscreen (AID 720499).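 Note: drop in dye fluorescence marks compound binding to DNA; nearly all actives have a fitted effect of over 60% in size.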 The gist of the method:
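Fluorescent ThO–DNA complex (100 nM dye, 50 nM unlabeled DNA) exposed to test compounds for 15 min at room temperature; emission at 530 nm after 480 nm excitation reports dye displacement.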

Experiment [9] addresses RecQ-like DNA helicase BLM (Homo sapiens) (UniProt P54132). Description: qHTS for Inhibitors of WRN Helicase: BLM Helicase Counterscreen for WRN Inhibitors (AID 720503). Note: potency is the fitted concentration of half-maximal effect; nearly all actives have a fitted effect of over 60% in size. The gist of the method:
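BLM at 1 nM was preincubated with compound for 15 min at room temperature in 25 mM Tris-HCl pH 8.0, 50 mM NaCl, 2 mM MgCl2, 1 mM DTT and 0.01% Tween-20. Unwinding was started with 100 nM DNA and 2 mM ATP (final). Fluorescence (ex 525/em 598 nm) was read twice, 15 min apart, and normalized to enzyme-free and DMSO controls.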

Bifunctional 3'-5' exonuclease/ATP-dependent helicase WRN (Homo sapiens), sequence (Q14191 whole entry, looked up): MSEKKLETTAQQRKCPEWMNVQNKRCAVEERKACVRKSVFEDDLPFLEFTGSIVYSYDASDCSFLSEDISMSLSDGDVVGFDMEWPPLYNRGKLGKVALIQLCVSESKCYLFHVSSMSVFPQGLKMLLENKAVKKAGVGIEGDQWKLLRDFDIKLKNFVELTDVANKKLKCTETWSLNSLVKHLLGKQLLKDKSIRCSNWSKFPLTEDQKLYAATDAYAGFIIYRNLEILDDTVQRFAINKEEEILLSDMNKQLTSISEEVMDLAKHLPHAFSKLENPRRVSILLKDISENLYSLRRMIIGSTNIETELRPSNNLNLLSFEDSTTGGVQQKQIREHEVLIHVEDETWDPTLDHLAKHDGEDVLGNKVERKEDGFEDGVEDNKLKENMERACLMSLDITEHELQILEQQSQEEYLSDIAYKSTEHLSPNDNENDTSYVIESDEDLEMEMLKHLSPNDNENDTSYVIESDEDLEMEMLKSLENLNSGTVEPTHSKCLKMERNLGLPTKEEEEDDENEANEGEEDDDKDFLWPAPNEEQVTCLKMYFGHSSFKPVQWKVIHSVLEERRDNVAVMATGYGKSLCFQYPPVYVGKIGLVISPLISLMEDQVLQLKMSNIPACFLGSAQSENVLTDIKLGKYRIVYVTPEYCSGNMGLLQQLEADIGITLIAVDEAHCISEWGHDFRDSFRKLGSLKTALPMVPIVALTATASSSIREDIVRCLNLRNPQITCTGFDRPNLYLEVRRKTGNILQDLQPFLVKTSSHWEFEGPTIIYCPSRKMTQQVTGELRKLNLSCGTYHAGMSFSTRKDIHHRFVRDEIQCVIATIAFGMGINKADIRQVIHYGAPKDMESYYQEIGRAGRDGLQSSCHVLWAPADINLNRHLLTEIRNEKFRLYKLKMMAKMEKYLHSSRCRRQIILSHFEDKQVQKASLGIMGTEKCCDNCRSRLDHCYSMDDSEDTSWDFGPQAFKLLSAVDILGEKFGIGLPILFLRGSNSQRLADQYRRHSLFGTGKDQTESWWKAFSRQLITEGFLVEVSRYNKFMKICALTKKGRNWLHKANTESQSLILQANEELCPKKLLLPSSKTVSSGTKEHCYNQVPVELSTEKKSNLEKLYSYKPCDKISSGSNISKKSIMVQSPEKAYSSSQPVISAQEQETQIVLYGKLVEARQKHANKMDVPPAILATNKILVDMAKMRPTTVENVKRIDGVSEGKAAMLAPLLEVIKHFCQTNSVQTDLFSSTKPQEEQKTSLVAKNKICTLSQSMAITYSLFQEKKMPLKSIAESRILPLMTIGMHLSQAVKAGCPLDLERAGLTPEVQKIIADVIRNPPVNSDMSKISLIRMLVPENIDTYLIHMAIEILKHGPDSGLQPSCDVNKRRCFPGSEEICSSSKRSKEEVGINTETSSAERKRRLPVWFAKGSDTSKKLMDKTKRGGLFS
DNA polymerase iota (Homo sapiens), sequence (Q9UNA4 whole entry, looked up): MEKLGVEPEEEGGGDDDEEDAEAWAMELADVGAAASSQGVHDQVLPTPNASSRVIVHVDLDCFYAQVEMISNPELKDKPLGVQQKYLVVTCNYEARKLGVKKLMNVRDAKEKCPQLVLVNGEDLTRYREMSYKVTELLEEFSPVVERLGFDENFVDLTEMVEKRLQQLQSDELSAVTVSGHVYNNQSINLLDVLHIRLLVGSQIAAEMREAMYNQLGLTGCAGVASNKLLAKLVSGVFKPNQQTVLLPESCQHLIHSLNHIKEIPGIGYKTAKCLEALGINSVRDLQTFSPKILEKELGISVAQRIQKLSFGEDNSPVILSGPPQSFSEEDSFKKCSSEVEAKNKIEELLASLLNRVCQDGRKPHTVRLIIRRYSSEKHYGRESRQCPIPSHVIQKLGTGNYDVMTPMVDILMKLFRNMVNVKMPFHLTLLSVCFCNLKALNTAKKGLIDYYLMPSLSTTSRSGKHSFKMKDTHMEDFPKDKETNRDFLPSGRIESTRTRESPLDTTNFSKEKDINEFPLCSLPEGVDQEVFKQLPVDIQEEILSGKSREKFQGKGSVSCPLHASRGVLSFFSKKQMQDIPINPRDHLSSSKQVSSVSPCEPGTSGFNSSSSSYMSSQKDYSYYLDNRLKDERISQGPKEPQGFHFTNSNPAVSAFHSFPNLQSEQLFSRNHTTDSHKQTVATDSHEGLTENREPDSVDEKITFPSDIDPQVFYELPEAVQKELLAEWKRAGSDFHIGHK
DNA polymerase kappa (Homo sapiens), sequence (Q9UBT6 whole entry, looked up): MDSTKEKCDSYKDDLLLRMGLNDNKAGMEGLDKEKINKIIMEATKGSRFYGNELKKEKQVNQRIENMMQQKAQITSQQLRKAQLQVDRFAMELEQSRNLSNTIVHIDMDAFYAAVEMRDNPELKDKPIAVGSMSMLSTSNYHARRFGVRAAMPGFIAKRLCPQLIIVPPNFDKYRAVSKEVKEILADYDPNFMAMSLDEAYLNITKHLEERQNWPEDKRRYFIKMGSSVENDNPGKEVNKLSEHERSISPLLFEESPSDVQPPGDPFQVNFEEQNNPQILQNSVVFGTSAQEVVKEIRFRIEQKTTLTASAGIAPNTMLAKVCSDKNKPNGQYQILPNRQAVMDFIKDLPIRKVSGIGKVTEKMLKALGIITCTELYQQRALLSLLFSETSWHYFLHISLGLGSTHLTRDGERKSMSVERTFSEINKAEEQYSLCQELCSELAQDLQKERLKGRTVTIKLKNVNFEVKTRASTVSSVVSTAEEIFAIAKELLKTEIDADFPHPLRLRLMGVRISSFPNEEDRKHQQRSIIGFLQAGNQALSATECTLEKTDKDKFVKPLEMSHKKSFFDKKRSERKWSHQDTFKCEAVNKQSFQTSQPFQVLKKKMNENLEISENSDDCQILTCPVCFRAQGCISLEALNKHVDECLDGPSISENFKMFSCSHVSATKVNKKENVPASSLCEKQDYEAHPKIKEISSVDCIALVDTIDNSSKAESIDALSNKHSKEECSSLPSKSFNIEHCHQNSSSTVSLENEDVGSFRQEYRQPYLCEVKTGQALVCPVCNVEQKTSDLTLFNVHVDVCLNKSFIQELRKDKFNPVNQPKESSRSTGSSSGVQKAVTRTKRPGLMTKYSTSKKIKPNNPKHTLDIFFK
Flap endonuclease 1 (Homo sapiens), sequence (P39748 whole entry, looked up): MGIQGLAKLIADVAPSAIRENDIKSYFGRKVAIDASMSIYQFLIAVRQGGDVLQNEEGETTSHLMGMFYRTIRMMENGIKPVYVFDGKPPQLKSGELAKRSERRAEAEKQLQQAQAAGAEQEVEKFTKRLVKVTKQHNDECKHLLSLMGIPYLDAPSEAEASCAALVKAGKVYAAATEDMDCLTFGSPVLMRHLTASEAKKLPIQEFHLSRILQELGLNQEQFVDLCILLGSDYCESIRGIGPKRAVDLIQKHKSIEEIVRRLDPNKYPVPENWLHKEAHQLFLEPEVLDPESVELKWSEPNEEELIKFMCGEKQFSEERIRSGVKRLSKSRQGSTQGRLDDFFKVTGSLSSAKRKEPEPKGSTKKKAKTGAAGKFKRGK
RecQ-like DNA helicase BLM (Homo sapiens), sequence (P54132 whole entry, looked up): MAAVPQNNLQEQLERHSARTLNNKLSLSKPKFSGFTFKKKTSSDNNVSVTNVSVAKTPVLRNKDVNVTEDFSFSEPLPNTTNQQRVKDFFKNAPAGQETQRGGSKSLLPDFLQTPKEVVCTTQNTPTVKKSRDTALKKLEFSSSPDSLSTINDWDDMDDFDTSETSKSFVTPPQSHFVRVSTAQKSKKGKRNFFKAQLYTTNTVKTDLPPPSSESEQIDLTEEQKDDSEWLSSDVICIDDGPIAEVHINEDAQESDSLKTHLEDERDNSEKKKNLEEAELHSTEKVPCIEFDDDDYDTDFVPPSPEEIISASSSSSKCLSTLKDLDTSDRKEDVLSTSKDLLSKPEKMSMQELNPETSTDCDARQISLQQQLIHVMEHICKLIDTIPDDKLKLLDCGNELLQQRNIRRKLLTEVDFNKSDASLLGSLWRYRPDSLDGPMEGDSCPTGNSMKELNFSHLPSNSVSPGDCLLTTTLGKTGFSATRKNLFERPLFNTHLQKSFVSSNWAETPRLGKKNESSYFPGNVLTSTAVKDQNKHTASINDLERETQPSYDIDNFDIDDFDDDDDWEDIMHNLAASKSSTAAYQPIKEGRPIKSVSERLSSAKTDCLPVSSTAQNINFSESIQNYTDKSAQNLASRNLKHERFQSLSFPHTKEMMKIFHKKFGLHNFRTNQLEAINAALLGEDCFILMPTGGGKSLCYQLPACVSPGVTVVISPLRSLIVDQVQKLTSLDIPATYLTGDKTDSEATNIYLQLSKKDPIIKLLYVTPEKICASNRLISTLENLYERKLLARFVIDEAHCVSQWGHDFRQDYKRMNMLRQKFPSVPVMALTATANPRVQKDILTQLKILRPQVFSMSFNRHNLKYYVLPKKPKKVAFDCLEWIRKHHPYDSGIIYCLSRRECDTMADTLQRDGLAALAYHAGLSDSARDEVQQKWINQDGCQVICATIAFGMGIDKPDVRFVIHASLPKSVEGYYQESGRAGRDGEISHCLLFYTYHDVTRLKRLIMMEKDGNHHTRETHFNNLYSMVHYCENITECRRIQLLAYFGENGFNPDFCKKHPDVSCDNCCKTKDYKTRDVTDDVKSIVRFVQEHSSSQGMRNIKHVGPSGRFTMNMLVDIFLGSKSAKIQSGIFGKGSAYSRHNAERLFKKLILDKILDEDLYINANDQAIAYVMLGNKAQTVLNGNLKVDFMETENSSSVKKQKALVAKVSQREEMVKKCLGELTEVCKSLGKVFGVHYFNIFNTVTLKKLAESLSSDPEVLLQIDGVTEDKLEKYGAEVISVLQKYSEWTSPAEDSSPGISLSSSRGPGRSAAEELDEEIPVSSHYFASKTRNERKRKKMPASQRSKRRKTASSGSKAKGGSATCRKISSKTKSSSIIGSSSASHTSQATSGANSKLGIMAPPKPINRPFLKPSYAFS

For the molecule `COC(=O)c1sc(-n2cnc3cc(OC)c(OC)cc32)cc1OCc1ccccc1C(F)(F)F`, the Potency in experiment [1] was 0.654 µM (active). Moreover, in experiment [2], the call was inactive.
The like results for `NC(=O)Cc1ccccc1Oc1nccc(-c2c(-c3ccc(F)cc3)ncn2C2CCNCC2)n1` were, in that order, 36.8 µM (active) and “inactive”.
For `O=C(CSc1nc2ccccc2c(=O)[nH]1)Nc1nc(-c2ccc(Br)cc2)cs1`, the Potency in [3] is 21.2 µM (active); in experiment [4], 60.1 µM (active); in experiment [5], 75.7 µM (active).
In the case of `CN(C)CCNC(=O)c1ccc(Cl)c2cc3ccccc3nc12`, the results for the Potency in [3], in [4] and in [6] were 67 µM (active), 13.5 µM (active) and 21.2 µM (active), respectively.
As to `COc1cccc2c1C(=O)c1c(O)c3c(c(O)c1C2=O)CC(O)(C(C)=NNC(=O)c1ccc(Cl)c(Cl)c1)CC3OC1CC(N)C(O)C(C)O1` (stereo not given), the Potency in experiment [7] is 1.92 µM (active); in experiment [9], 4.29 µM (active). Further, the Potency result in experiment [8] was “inactive”.
For the molecule `COc1ccc(Cl)cc1NC(=O)CCS(=O)(=O)c1ccc(Br)cc1`, the Potency in experiment [3] is 18.9 µM (active); in experiment [7], 21.5 µM (active); in [5] it was 16.9 µM (active); in [9], 4.82 µM (active). Further, the Potency result in [8] was “inactive”.
Turning to `CCS(=O)(=O)c1ccc(OC)c(Nc2ncc(-c3ccccc3Cl)o2)c1`, in experiment [2], the outcome was inactive.
Regarding `CN1CCN(CCCNC(=O)c2ccc(/C=C3\Oc4ccccc4N(Cc4ccc(Cl)cc4)C3=O)cc2)CC1`, the values for the Potency in experiment [3], in experiment [4] and in experiment [5] were 42.3 µM (active), 23.9 µM (active) and 19 µM (active), respectively.
For `NS(=O)(=O)c1ccc(N=Nc2c(O)[nH]c3ccc(C(=O)NCCc4cnc[nH]4)cc23)cc1`, in [2], the result was inactive.
For the molecule `CN1CCN(S(=O)(=O)c2cccc(C(=O)Nc3sccc3C#N)c2)CC1`, the Potency in [7] was 24.1 µM (active). The Potency entry in experiment [8] was “inactive”.
`CCN1CCC(CC(=O)Nc2n[nH]c3nnc(-c4cccc(F)c4F)cc23)CC1`: the outcome in [2] was inactive.
On to `CCOc1cccc2c1N[C@@H](c1ccc(C(=O)O)cc1)[C@H]1CC=C[C@@H]21`, for which the Potency is 33.6 µM (active) in [3], 47.8 µM (active) in experiment [4], 2.38 µM (active) in [6] and 7.57 µM (active) in experiment [5].
As for `Cc1cc(/C=N/Nc2ccc([N+](=O)[O-])cn2)c(C)n1-c1cccc(C(=O)O)c1`, the Potency in [3] is 67 µM (active); in [5] it was 26.9 µM (active).
In the case of `C=CC1=C(C(=O)O)N2C(=O)[C@@H](NC(=O)/C(=N/OCC(=O)O)c3csc(N)n3)[C@H]2SC1`, the results for the Potency in [3], in [4] and in experiment [5] were 2.67 µM (active), 33.8 µM (active) and 3.38 µM (active), respectively.
As for `COc1ccc2[nH]c3c(C)c4cc[n+](C)cc4c(C)c3c2c1`, the Potency is 2.99 µM (active) in experiment [3], 1.35 µM (active) in experiment [4], 1.34 µM (active) in [6] and 9.53 µM (active) in experiment [5].
Consider `Cc1ccc(-c2nn(-c3ccccc3)cc2/C=C2\SC(=S)N(CCCCCC(=O)O)C2=O)o1`, for which the figures for the Potency in experiment [3], in experiment [6] and in [5] were 29.9 µM (active), 33.6 µM (active) and 75.7 µM (active), respectively.
`Cc1ccc(-c2nc(SCc3ccc(Br)cc3)n3[nH]c(=O)cc3n2)cc1`: the Potency is 13.6 µM (active) in experiment [7], 16.8 µM (active) in [6] and 4.82 µM (active) in experiment [9]. Also, the Potency entry in experiment [8] was “inactive”.
Consider `CC(/C=N/NC(=O)c1cc(-c2ccc3ccccc3c2)n[nH]1)=C\c1ccco1`, for which, in experiment [3], the Potency was 75.2 µM (active).
With `O=C(N/N=C/c1ccco1)c1ccc(C(=O)N/N=C/c2ccco2)o1`, the Potency in experiment [3] was 42.3 µM (active); in experiment [5], 53.6 µM (active).
Turning to `ON=C1/C(=N\O)CC2(C/C1=N/O)OCCO2`, the Potency in experiment [3] is 59.7 µM (active); in [5] it was 30.1 µM (active).
Take `CCN(c1ccc(Cl)cc1)S(=O)(=O)c1nnc(NC(=O)c2ccco2)s1`: the Potency in experiment [3] was 75.2 µM (active).
As to `NC(=O)c1cccc(Nc2nccc(Nc3cccc4[nH]ncc34)n2)c1`, the result in experiment [2] was inactive.
Take `Fc1ccc(Nc2nccc(-c3c(-c4ccc(C(F)(F)F)cc4)nn4ncccc34)n2)cc1F`: the result in experiment [2] was inactive.
Turning to `O=C(c1cc2c(s1)CCC2)N1CCN(c2ccccc2)CC1`, the figures for the Potency in [3] and in [6] were 37.7 µM (active) and 42.3 µM (active), respectively.
`O=C(O)C(c1ccccc1)N1C(=O)/C(=C\c2ccc(-c3cccc(Cl)c3)o2)SC1=S` (stereo not given): the Potency in [3] was 67 µM (active); in [4] it was 75.7 µM (active); in experiment [6], 29.9 µM (active); in [5], 75.7 µM (active).
`CCc1ccc2nc3sc(C(=O)Nc4nnc(CC)s4)c(N)c3cc2c1`: the Potency in experiment [3] is 47.4 µM (active); in [7], 13.6 µM (active); in [4], 60.1 µM (active); in [5], 60.1 µM (active); in experiment [9], 10.8 µM (active). Also, the Potency entry in [8] is “inactive”.
On to `CCOC(=O)C1=C(c2ccc(OC)cc2)C(=O)c2ccccc2C1=O`, for which, in experiment [3], the Potency is 75.2 µM (active).
`O=C1COc2c1ccc(O)c2O`: the Potency is 33.6 µM (active) in experiment [3], 6.7 µM (active) in experiment [6] and 9.53 µM (active) in experiment [5].
For `Cc1c(CC(=O)N2CCN(C(=O)C3COc4ccccc4O3)CC2)c(=O)oc2c(O)c(O)ccc12` (stereo not given), the Potency in [3] is 15 µM (active); in experiment [7], 2.41 µM (active); in experiment [5], 7.57 µM (active); in experiment [9], 1.52 µM (active). Moreover, the Potency entry in [8] is “inactive”.
